# Measurements: PubChem BioAssay (NCATS)
# Values joined by “and” are separate entries in the source; they are usually repeats but may differ in a detail not shown here. Equal values may be shown once. Inconclusive results are not listed. A number with no mark means an inactive call. Active and inactive are the calls of the source. Calls follow the shape of the dose curve; as a rule, active = well fitted curve in the direction sought with a large enough effect; inconclusive = small, poorly fitted or top-dose-only effect, or another doubt; inactive = no such curve, though single readings can be large; an effect the other way counts as inactive or inconclusive. Positions of bridges follow the written chain, without caps; N, C: chain ends. Non-standard residues stand in square brackets, D forms with d. Residues, ends and D or L forms follow the SMILES beside them. ξ: configuration not given here. *: point of attachment. Octanoyl(6-Me) = CCC(C)CCCCC(=O)*; ξThr(3R) = C[C@@H](O)C(N)C(=O)O; dDab = NCC[C@@H](N)C(=O)O; Dab = NCC[C@H](N)C(=O)O
# Columns and labels:
# [1] = biological target: Cellular tumor antigen p53 (Homo sapiens) (UniProt P04637); experiment: Primary qHTS for small molecule compounds that upregulate eGFP-tagged delta133p53alpha (in N-terminal) cells. (AID 2060322); details: NCI-H358 eGFP-delta133p53alpha fluorescence, 24 h; activation: active compounds read high; also: nearly all actives have a fitted effect of over 75% in size;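 as to activation: cells pre-induced with doxycycline then dosed without doxycycline; series mostly up to about 56 µM; 0% = DMSO vehicle and 100% = reference activator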
# Sequence of Cellular tumor antigen p53 (Homo sapiens) (P04637 whole entry, looked up): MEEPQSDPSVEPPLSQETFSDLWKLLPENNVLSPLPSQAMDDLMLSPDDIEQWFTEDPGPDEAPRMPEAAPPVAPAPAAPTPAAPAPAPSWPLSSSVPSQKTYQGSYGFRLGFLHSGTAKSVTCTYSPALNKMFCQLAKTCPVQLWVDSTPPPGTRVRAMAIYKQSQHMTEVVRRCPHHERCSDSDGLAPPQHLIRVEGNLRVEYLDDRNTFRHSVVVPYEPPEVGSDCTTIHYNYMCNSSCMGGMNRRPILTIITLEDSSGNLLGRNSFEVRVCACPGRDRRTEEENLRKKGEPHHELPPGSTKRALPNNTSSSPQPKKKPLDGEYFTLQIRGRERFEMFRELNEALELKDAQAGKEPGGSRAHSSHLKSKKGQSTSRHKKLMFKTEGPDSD
# Outline: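 NCI-H358 cells pre-induced 24 h with 10 ng/ml doxycycline for eGFP-delta133p53alpha, plated dox-free and exposed 24 h at 37C to titrated compounds. Fixed, Hoechst-stained; gated GFP peak intensity by laser scanning cytometry, normalized to DMSO (0%) and 57.5 uM 5-azacytidine (100%).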
# [2] = BET inhibitor-based combinations targeting novel dependencies in MECOM-rearranged (r) AML: SET-2 cell line (AID 2202231); details: SET-2 AML cells viability, CellTiter-Glo luminescence, 48 h; viability: active compounds read low, concentration not given here; also: nearly all actives have a fitted effect of over 35% in size;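 as to viability: plate controls were DMSO treated cells for no effect and wells without cells for full effect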
# Outline: (§1)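 Readout: CellTiter-Glo luminescence. Exposure: 48 h, 11 concentrations, 500 cells/well. Metric: AUC and within-line Z-AUC after DMSO/empty-well normalization.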
# [3] = BET inhibitor-based combinations targeting novel dependencies in MECOM-rearranged (r) AML: OCI-AML3 cell line (AID 2202232); details: Potency: OCI-AML3 viability; also: nearly all actives have a fitted effect of over 35% in size
# Outline: as §1
# [4] = BET inhibitor-based combinations targeting novel dependencies in MECOM-rearranged (r) AML: MV-4-11 cell line (AID 2202233); also: nearly all actives have a fitted effect of over 45% in size
# Outline: (§2)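 Seeding density was 500 cells/well, and drug exposure lasted 48 hr under standard culture conditions. Read-out used CellTiter-Glo reagent with a 15 min room-temperature incubation before luminescence measurement; AUC and Z-AUC summarize the normalized responses.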
# [5] = BET inhibitor-based combinations targeting novel dependencies in MECOM-rearranged (r) AML: HNT-34 cell line (AID 2202234); also: nearly all actives have a fitted effect of over 35% in size
# Outline: as §2
# [6] = BET inhibitor-based combinations targeting novel dependencies in MECOM-rearranged (r) AML: UCSD-AML1 cell line (AID 2202235); also: nearly all actives have a fitted effect of over 40% in size
# Outline: as §2
# [7] = BET inhibitor-based combinations targeting novel dependencies in MECOM-rearranged (r) AML: AML-191 cell line (AID 2202236; also: nearly all actives have a fitted effect of over 35% in size)
# Outline: as §1
# [8] = BET inhibitor-based combinations targeting novel dependencies in MECOM-rearranged (r) AML: AML-194 cell line (AID 2202237; also: nearly all actives have a fitted effect of over 40% in size)
# Outline: as §1
# Potency is read from the fitted curve at half-maximal effect.
SMILES,Potency [1],Potency [2],Potency [3],Potency [4],Potency [5],Potency [6],Potency [7],Potency [8],activation [1],viability [2] [%]
O=C1c2ccccc2-[n+]2ccc3c([nH]c4ccccc43)c21,15.3 µM (active),2.63 µM (active),1.86 µM (active),1.48 µM (active),1.86 µM (active),1.86 µM (active),1.66 µM (active),2.35 µM (active),–,–
c1ccc(CNc2nc(NCc3ccccc3)c3ccccc3n2)cc1,–,16.6 µM (active),18.6 µM (active),9.34 µM (active),9.34 µM (active),8.33 µM (active),9.34 µM (active),9.34 µM (active),44.2%,–
O=NN(CCCl)C(=O)NC1CCCCC1,–,–,inactive,inactive,inactive,inactive,inactive,inactive,-3.35% and 3.74%,112
O=c1[nH]c(=O)n(C2CCCO2)cc1F (centres undefined),–,–,inactive,20.9 µM (active),inactive,inactive,inactive,inactive,-1.88%,111
CN1C(C(=O)Nc2ccccn2)=C(O)c2sc(Cl)cc2S1(=O)=O,–,–,inactive,inactive,inactive,inactive,inactive,inactive,-22.9%,103
COc1cccc2c1C(=O)c1c(O)c3c(c(O)c1C2=O)C[C@@](O)(C(=O)CO)C[C@@H]3O[C@H]1C[C@H](N)[C@@H](O)[C@H](C)O1,–,1.18 µM (active),0.148 µM (active),0.0372 µM (active),0.263 µM (active),0.132 µM (active),0.372 µM (active),0.417 µM (active),-26.9%,–
C[C@]12C=CC(=O)C=C1CC[C@@H]1[C@@H]2[C@@H](O)C[C@@]2(C)[C@H]1CC[C@]2(O)C(=O)CO,–,–,inactive,inactive,inactive,inactive,0.372 µM (active),1.18 µM (active),-4.18%,103
CC(=O)OCCN1C(=O)c2c(C)nc3ccc(S(=O)(=O)N4CCOCC4)cc3c2C1=O,–,–,inactive,inactive,inactive,inactive,inactive,inactive,22.9%,121
CCn1cc(C(=O)O)c(=O)c2cc(F)c(N3CCNCC3)cc21,–,–,inactive,inactive,inactive,inactive,inactive,inactive,-8.37% and 13.6%,96.1
CN(CC(=O)N(Cc1ccc(C2CCCCC2)cc1)c1ccc(C(=O)O)c(O)c1)S(=O)(=O)c1c(F)c(F)c(F)c(F)c1F,–,–,9.34 µM (active),6.61 µM (active),6.61 µM (active),inactive,26.3 µM (active),inactive,37.6%,114
Cc1noc(-c2ccc(CSCCC(=O)O)cc2)c1NC(=O)OC(C)c1ccccc1Cl (centres undefined),–,–,inactive,inactive,inactive,inactive,inactive,inactive,-1.99%,114
Oc1ccc(C2=Cc3ccc(O)cc3OC2)cc1,–,2.09 µM (active),0.525 µM (active),0.662 µM (active),1.18 µM (active),1.32 µM (active),2.95 µM (active),10.5 µM (active),5.86%,–
NC(=O)c1ccc(-c2nc(-c3ccc4c(c3)OCO4)c(-c3ccccn3)[nH]2)cc1,–,–,inactive,inactive,inactive,inactive,inactive,inactive,-10.5%,112
COc1ccc(S(=O)(=O)Nc2cc(-c3c(O)ccc4ccccc34)c(O)c3ccccc23)cc1,–,11.8 µM (active),2.63 µM (active),0.833 µM (active),1.66 µM (active),3.72 µM (active),1.86 µM (active),1.66 µM (active),23.1%,–
CC(C)[C@H](N)C(=O)OCCOCn1cnc2c(=O)[nH]c(N)nc21,–,–,inactive,inactive,inactive,inactive,inactive,inactive,-14.1% and 18.6%,92.3
N#Cc1c(NC(=O)c2cccc3ccccc23)sc2c1CCCC2,13.7 µM (active),0.525 µM (active),0.332 µM (active),0.372 µM (active),0.372 µM (active),0.332 µM (active),–,0.332 µM (active),–,–
CN(Cc1cc(Br)cc(Br)c1N)C1CCCCC1,–,–,inactive,inactive,inactive,inactive,–,inactive,-11.7% and 14.8%,102
NCC1CCC(C(=O)O)CC1 (centres undefined),–,–,inactive,inactive,inactive,inactive,–,inactive,20.7%,115
CC(=O)SC[C@@H](C)C(=O)N1CCC[C@H]1C(=O)N[C@@H](Cc1ccccc1)C(=O)O,–,–,inactive,inactive,inactive,inactive,inactive,inactive,-26.8%,115

SMILES,Potency [1],Potency [2],Potency [3],Potency [4],Potency [5],Potency [6],Potency [7],Potency [8],activation [1],viability [2] [%]
Nc1cccc2c1C(=O)N(C1CCC(=O)NC1=O)C2=O (centres undefined),–,–,inactive,0.0013 µM (active),inactive,inactive,inactive,inactive,28.8%,112
COC(=O)Nc1cc(Nc2cc(NC3CC3)c3ncc(C#N)n3n2)c(Cl)c(N2CCN(C)CC2)c1,–,2.95 µM (active),3.32 µM (active),0.833 µM (active),1.32 µM (active),2.63 µM (active),–,2.63 µM (active),-10.3%,–
CCCCCOC(=O)Nc1nc(=O)n([C@@H]2O[C@H](C)[C@@H](O)[C@H]2O)cc1F,–,–,inactive,inactive,inactive,inactive,–,inactive,-37.9%,110
COc1cc([C@@H]2c3cc4c(cc3[C@H](O)[C@H]3COC(=O)[C@@H]23)OCO4)cc(OC)c1OC,–,1.18 µM (active),0.833 µM (active),0.833 µM (active),0.417 µM (active),–,0.662 µM (active),–,31.7%,–
N#Cc1ccc(NC(=O)Nc2ccccc2Br)c2n[nH]nc12,–,–,14.8 µM (active),inactive,inactive,inactive,–,inactive,-2.35%,105
CCC(C)CCCCC(=O)N[C@@H](CCN)C(=O)NC(C(=O)N[C@H](CCN)C(=O)N[C@@H]1CCNC(=O)C([C@@H](C)O)NC(=O)[C@@H](CCN)NC(=O)[C@@H](CCN)NC(=O)[C@@H](CC(C)C)NC(=O)[C@H](Cc2ccccc2)NC(=O)[C@H](CCN)NC1=O)[C@@H](C)O (stereo partly drawn) ({Octanoyl(6-Me)}-[Dab][ξThr(3R)][dDab][dDab][Dab]F[dL][dDab][dDab][ξThr(3R)]; lactam 4-C),–,–,inactive,inactive,inactive,inactive,inactive,inactive,11.9%,126
CN(C)CCc1c[nH]c2ccc(CS(=O)(=O)N3CCCC3)cc12,–,–,inactive,inactive,inactive,inactive,–,inactive,-5.58%,115
C=CC(=O)Nc1cc2c(Nc3ccc(F)c(Cl)c3)ncnc2cc1OCCCN1CCOCC1,4.9 µM (active),14.8 µM (active),4.68 µM (active),1.32 µM (active),2.63 µM (active),4.68 µM (active),–,11.8 µM (active),–,–
O=C(NC1CCNCC1)c1[nH]ncc1NC(=O)c1c(Cl)cccc1Cl,0.685 µM (active),11.8 µM (active),1.05 µM (active),0.662 µM (active),1.05 µM (active),1.32 µM (active),2.09 µM (active),2.63 µM (active),–,–
Cc1c(CCOc2ccc(C(=O)O)cc2)c2cc(Cl)ccc2n1C(c1ccccc1)c1ccccc1,–,–,inactive,inactive,inactive,inactive,–,inactive,-25%,114
Cc1cnc(Nc2ccc(N3CCN(C)CC3)cc2)nc1Nc1cccc(S(=O)(=O)NC(C)(C)C)c1,–,2.63 µM (active),5.25 µM (active),0.662 µM (active),0.833 µM (active),1.86 µM (active),–,2.95 µM (active),28.8%,–
NC[C@H]1O[C@H](O[C@@H]2[C@@H](O)[C@@H](O[C@H]3O[C@H](CO)[C@@H](O)[C@H](N)[C@@H]3O)[C@H](N)C[C@@H]2N)[C@H](O)[C@@H](O)[C@H]1O,–,–,inactive,inactive,inactive,inactive,–,inactive,5.09%,111
CNC[C@H](O)[C@@H](O)[C@H](O)[C@H](O)CO,–,–,inactive,inactive,inactive,inactive,–,inactive,-10%,121
Cn1cnc(=N)c2[nH]cnc21,–,–,inactive,inactive,inactive,inactive,inactive,inactive,10.7%,111
COc1cc(C(=O)NC2CCN(C)CC2)ccc1Nc1ncc2c(n1)N(C1CCCC1)CCC(=O)N2C(C)C,–,23.5 µM (active),14.8 µM (active),6.61 µM (active),16.6 µM (active),–,18.6 µM (active),23.5 µM (active),7.36%,–
Nc1nc(-c2nn(Cc3ccccc3F)c3ncccc23)nc(N)c1N1CCOCC1,–,–,0.0018 µM (active),inactive,inactive,inactive,inactive,inactive,6.49%,123
CCc1cc(C(N)=S)ccn1,–,–,inactive,inactive,inactive,inactive,–,inactive,-7.53% and 9.71%,109
O=C(O)c1cc(=O)[nH]c(=O)[nH]1,–,–,inactive,inactive,inactive,inactive,–,inactive,15.1% and 14.7%,111
